CR mimetic SO – lowers age-related superoxide in aged yeast cells; S. cerevisiae aged cells, superoxide DHE fluorescence; active compounds read low; superoxide response (% of plate mean), % at 10 µM; hit rate 0.18% among 330,000; AID 2690;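 active = superoxide response under a set limit, about three screen SD below normal, cut at about 65% in these data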;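 also: yeast aged for seven days with compound at 30 °C before DHE staining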
V-ATPase pH – yeast V-ATPase proton transport regulation by pHLuorin. hit rate 0.37% among 350,000. S. cerevisiae, pHLuorin cytosolic pH fluorescence. response, % at 10 µM; in the data active = response mostly above about 7.3%, no sharp cut-off; inactive = mostly below about 5.4%; also: actives read high
NALP3 yeast inh – inhibitors of NALP3 inflammasome in yeast. Yeast reconstituted NLRP3/ASC/caspase-1, beta-gal luminescence, 24 h. inhibition, % at 10 µM. hit rate 0.39% among 330,000. AID 2825;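 active = inhibition of 50% or more; inactive = inhibition below 50%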
NALP1 yeast inh – blocks the NALP1 inflammasome reconstituted in yeast; inhibition, % at 10 µM; AID 2071; S. cerevisiae NALP1/ASC/caspase-1 growth, X-gal OD620, 72 h; hit rate 0.61% among 280,000; in the data active = inhibition mostly above about 24%, no sharp cut-off; inactive = mostly below about 32%
PERK inhibitor – blocks human PERK kinase; hit rate 0.17% among 220,000; CHO PERK-DD fusion, SEAP luminescence translation reporter; inhibition, % at 5.6 µM; Q9NZJ5;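 active = inhibition above the mean inhibition of all tested compounds plus 3 SD, set separately per screening campaign, cut at about 2.9% in these data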;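 also: PERK kinase domain activated by AP20187 dimerizer at 100 nM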
Target sequence (Q9NZJ5 whole entry, looked up, the tested form may be a part): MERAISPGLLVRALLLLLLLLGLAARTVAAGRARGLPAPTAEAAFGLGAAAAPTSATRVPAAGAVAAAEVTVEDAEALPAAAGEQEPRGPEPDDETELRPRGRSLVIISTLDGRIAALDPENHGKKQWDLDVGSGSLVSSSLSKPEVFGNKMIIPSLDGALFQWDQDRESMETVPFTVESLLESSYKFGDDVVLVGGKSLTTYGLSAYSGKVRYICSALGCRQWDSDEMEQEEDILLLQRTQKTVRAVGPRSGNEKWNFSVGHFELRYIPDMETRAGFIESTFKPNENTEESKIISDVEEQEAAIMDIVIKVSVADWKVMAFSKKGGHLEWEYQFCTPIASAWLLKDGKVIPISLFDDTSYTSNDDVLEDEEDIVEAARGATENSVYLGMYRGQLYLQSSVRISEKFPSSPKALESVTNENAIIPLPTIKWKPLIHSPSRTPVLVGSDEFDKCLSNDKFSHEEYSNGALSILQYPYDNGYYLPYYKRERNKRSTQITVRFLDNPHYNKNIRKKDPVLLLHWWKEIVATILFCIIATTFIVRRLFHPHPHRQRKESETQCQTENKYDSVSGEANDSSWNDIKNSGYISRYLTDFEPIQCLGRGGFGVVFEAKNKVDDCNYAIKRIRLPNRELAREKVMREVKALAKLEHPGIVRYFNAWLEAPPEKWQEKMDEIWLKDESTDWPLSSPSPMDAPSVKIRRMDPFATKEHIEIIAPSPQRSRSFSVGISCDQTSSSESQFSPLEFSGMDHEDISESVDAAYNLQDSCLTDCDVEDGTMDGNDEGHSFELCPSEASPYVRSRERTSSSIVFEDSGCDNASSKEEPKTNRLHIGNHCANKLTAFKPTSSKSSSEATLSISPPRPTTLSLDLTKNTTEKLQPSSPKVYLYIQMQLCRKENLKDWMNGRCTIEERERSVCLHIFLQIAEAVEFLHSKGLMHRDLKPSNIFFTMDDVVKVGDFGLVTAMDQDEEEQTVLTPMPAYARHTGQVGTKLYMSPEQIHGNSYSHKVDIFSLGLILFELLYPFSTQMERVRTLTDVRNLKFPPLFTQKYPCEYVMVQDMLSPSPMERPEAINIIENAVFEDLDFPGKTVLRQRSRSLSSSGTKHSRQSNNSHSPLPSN
Rce1 inhib – blocks yeast Ras-converting enzyme | yeast membranes, quenched prenylated peptide cleavage fluorescence | hit rate 0.27% among 290,000 | calls only | Q03530;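 active = fall in fluorescence gain of 50% or more versus controls, with final raw signal at or below 3038400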
NALP3 confirm – confirmation of NALP3 inhibitors in yeast. yeast expressing human NALP3, luminescence. AID 435006. inhibition, % at 10 µM. hit rate 81% among 1,300. shares compounds with NALP3 yeast inh; in the data active = inhibition above about 48%
Casp1 ASC ctr – caspase-1-ASC yeast counter-screen hit; shares compounds with NALP3 yeast inh; yeast expressing Caspase-1-ASC, luminescence counter screen; inhibition, % at 10 µM; hit rate 66% among 1,000
NALP3 yeast rt – yeast NALP3 inhibition, confirmed on retest. shares compounds with NALP3 yeast inh. yeast expressing human NALP3, luminescence read-out. inhibition, % at 10 µM. hit rate 53% among 1,000. AID 488794
Hits are given with their value; 0 = inactive; - = no result given. An excerpt weighted towards active compounds, which were near 1.6% of everything screened. Rule as the data show it, unless noted: active = inhibition above about 50%; inactive = the rest.

SMILES | CR mimetic SO | V-ATPase pH | NALP3 yeast inh | NALP1 yeast inh | PERK inhibitor | Rce1 inhib | NALP3 confirm | Casp1 ASC ctr | NALP3 yeast rt
CN1/C(=C/C(=O)c2cccs2)Sc2ccccc21 | 0 | 0 | 78 | 0 | 0 | 0 | 81 | 97 | 93
CC1CN(c2cc(=O)n(-c3ccc(Cl)cc3)c(=O)[nH]2)CC(C)O1 (stereo unspecified) | - | 0 | - | 0 | 0 | - | - | - | -
O=C(c1cccc(S(=O)(=O)NCc2ccccc2)c1)N1CCN(c2ccccc2Cl)CC1 | - | 0 | - | - | - | - | - | - | -
Cc1ccc(N2NC(=O)/C(=C/c3ccc(-c4ccc(Cl)c(C(=O)O)c4)o3)C2=O)cc1 | 0 | 0 | 0 | 0 | 0 | 0 | - | - | -
Cc1cccc(C(=O)O/N=C(\N)Cc2cccc3ccccc23)c1 | 0 | 0 | 53 | 0 | - | 0 | 65 | 0 | 64
COc1cccc2c1-c1c(O)cccc1C2=O | 0 | 0 | 0 | 0 | - | 0 | - | - | -
O=C1/C(=C\c2ccco2)SC(=S)N1c1ccc(O)cc1 | 0 | 0 | 81 | 76 | 0 | 0 | 61 | 0 | 0
CCCOc1ccc(C(=O)NNC(=S)NC(=O)c2ccccc2)cc1 | 0 | 0 | 0 | 0 | - | 0 | - | - | -
CC1(C)CC(=O)c2cnc(N3CCN(c4ccccc4)CC3)nc2C1 | 0 | 0 | 0 | 0 | 0 | 0 | - | - | -
Cc1cc(Cl)c(S(=O)(=O)NC2CCCCC2)cc1OCC(=O)Nc1nncs1 | 0 | 0 | 50 | 0 | 0 | 0 | 50 | 0 | 0
Clc1cccc(Nc2ncnc3c2cnn3-c2ccccc2)c1 | 0 | 0 | 53 | - | - | 0 | 61 | 0 | 0
CCCCOc1ccc(-c2csc(N)n2)cc1[N+](=O)[O-] | 0 | 0 | 57 | 0 | 0 | 0 | 0 | - | -
O=C(Nc1ccc2oc(=O)ccc2c1)c1cc2ccccc2o1 | 0 | 0 | 0 | 0 | 0 | 0 | - | - | -
O=C(Nc1cccc(F)c1)c1ccc2c(c1)OCO2 | 0 | 0 | 65 | 0 | 0 | 0 | 65 | 68 | 62
O=C(Nc1ccc(Nc2ccccc2)cc1)c1ccc(Br)o1 | 0 | 0 | 66 | 0 | 0 | 0 | 76 | 76 | 74
Cc1ccc(C(=O)CSc2ncnc3ccccc23)o1 | 0 | 0 | 54 | 0 | 0 | 0 | 69 | 73 | 58
Cn1c(N2CCOCC2)c(/C=N/OC(=O)c2ccc(F)cc2)c2ccccc21 | 0 | 0 | 65 | 0 | 0 | 0 | 84 | 61 | 56
O=C(CSc1cccc2cccc(Cl)c12)NCc1cccs1 | 0 | 0 | 51.6 | 0 | 0 | 0 | 64.6 | 0 | 0
CCCCCCCCn1c2c(c(=N)c3ccccc31)CCC2 | - | 0 | 58 | 0 | 0 | 0 | 73 | 0 | 62
CCCCc1c(C)nc2ccc(OC)cc2c1SCCC(=O)O | 0 | 0 | 0 | - | - | 0 | - | - | -
CCOc1ccc(Cl)cc1S(=O)(=O)N1CCN(c2ccc(C)c(C)c2)CC1 | 0 | 0 | 0 | 0 | 0 | 0 | - | - | -
CC(=O)N1N=C(c2ccc(Cl)cc2)OC1(C)C | 0 | 0 | 71 | 0 | 0 | 0 | 51 | 52 | 0
COc1cccc(C(=O)Nc2ccccc2)c1 | 0 | 0 | 51 | 0 | 0 | 0 | 80 | 0 | 0
Cc1ccc2nc(N/N=C\c3ccc([N+](=O)[O-])o3)nc(-c3ccccc3)c2c1 | 0 | 0 | 57 | 0 | 0 | 0 | 0 | 0 | 0
COC(=O)c1sc2nc(C)nc(SCC(=O)Nc3sccc3C(N)=O)c2c1C | 0 | 0 | 0 | - | - | - | - | - | -
SMILES | CR mimetic SO | V-ATPase pH | NALP3 yeast inh | NALP1 yeast inh | PERK inhibitor | Rce1 inhib | NALP3 confirm | Casp1 ASC ctr | NALP3 yeast rt
CCOc1cc(C=O)ccc1OCCSc1ccc(Cl)cc1 | 0 | 0 | 53 | 0 | 0 | 0 | 48 | 58 | 0
Cn1c(=O)c(C(=O)Nc2ccccn2)c(O)c2ccccc21 | 0 | 0 | 51 | 0 | 0 | 0 | 63 | 0 | 0
c1ccc(COc2ncnc3c2ncn3CCCNCC(c2ccccc2)c2ccccc2)cc1 | - | 0 | - | - | - | - | - | - | -
C#CCOc1ccc2c3c(c(=O)oc2c1)CCCC3 | 0 | 0 | 59 | 0 | - | 0 | 62 | 60 | 0
COc1ccc(-c2ccc(CN3C(C(C)C)C(=O)N(Cc4cn(CC5CCCCC5)nn4)CCS3(=O)=O)cc2)cc1OC (stereo unspecified) | - | 0 | - | - | - | - | - | - | -
N#CC1(Nc2ccc([N+](=O)[O-])cc2)CCCC1 | - | 0 | - | - | - | - | - | - | -
CC1(C)CC(=O)C=C(c2n[nH]nc2-c2ccccc2)C1 | - | 0 | - | - | - | - | - | - | -
CCc1c(C)c(C#N)c2nc3ccccc3n2c1NC | 0 | 0 | 0 | 0 | - | 0 | - | - | -
CCC(=O)c1ccc(N2CCCC2)c(F)c1 | 0 | 0 | 0 | 0 | 0 | 0 | - | - | -
Cc1ccc(S(=O)(=O)n2ccc3cccnc32)cc1 | 0 | 0 | 0 | 0 | 0 | 0 | - | - | -
CC1CCc2c(sc(/N=C/N(C)C)c2C#N)C1 (stereo unspecified) | 0 | 0 | 0 | 0 | 0 | 0 | - | - | -
Cc1ccc(Nc2cc(C)c(O)c(C)c2)cc1 | 0 | 0 | 0 | 0 | - | 0 | - | - | -
Clc1ccc(SCc2cc(N3CCOCC3)nc(-c3ccccn3)n2)cc1 | 0 | 0 | 50.8 | 0 | 0 | 0 | 57.0 | 55.4 | 53.6
COc1ccccc1-c1noc2ncnc(Nc3cccc(C)c3)c12 | 0 | 0 | 64 | 0 | - | 0 | 71 | 60 | 0
Cc1nc2nc(C)n(CCN3CCOCC3)c(=O)c2c(-c2cccc([N+](=O)[O-])c2)c1C(=O)CCCCCCCCCCN1CCC(c2ccccc2)(c2ccccc2)CC1 | - | 0 | - | - | - | - | - | - | -
N#Cc1c(-c2ccc(Cl)cc2)c(-c2ccc(Cl)cc2)nn(CCOC(=O)CCC(=O)O)c1=O | - | 0 | - | - | - | - | - | - | -
Cc1ccc(-n2nnnc2SCC(=O)N2CCc3ccccc3C2)cc1 | 0 | 0 | 70.4 | 0 | 0 | 0 | 75.5 | 76.7 | 73.7
Cc1cccc(/C(N)=N/OC(=O)Cc2cccc3ccccc23)c1 | 0 | 0 | 0 | 0 | 0 | 0 | - | - | -
CC(=O)c1cnc2c(-c3ccc(Cl)cc3)cnn2c1C | 0 | 0 | 0 | 0 | 0 | - | - | - | -
Cc1ccc(C(=O)c2no[n+]([O-])c2C(=O)c2ccc(C)cc2)cc1 | 0 | 0 | 59 | 0 | 0 | 0 | 63 | 72 | 52
CCCCN1C[C@H](CSC)[C@@H](CC(=O)Nc2ccc(Br)cc2)C1=O | - | 0 | - | - | - | - | - | - | -
CNS(=O)(=O)c1cccc(C(=O)OCc2csc(-c3ccccc3)n2)c1 | 0 | 0 | 0 | 0 | 0 | 0 | - | - | -
COc1ccc(C(=O)NC(=S)NNC(=O)c2ccc(C)cc2)cc1 | 0 | 0 | 54 | - | - | 0 | 66 | 55 | 60
COC(=O)c1ccc2c(c1O)C(=O)c1ccccc1C2=O | 0 | 0 | 54 | 0 | 0 | 0 | 61 | 61 | 52
COC(=O)c1sccc1NC(=O)COc1cccc(C)c1 | 0 | 0 | 54.3 | - | 0 | 0 | 57.7 | 0 | 0
SMILES | CR mimetic SO | V-ATPase pH | NALP3 yeast inh | NALP1 yeast inh | PERK inhibitor | Rce1 inhib | NALP3 confirm | Casp1 ASC ctr | NALP3 yeast rt
CC(C)(C)C1(c2ccccc2)NC(=O)N(CC(=O)N2CCOCC2)C1=O (stereo unspecified) | 0 | 0 | 0 | - | 0 | 0 | - | - | -
CCCOc1ccc(C(=O)NNC(=S)NC(=O)c2cccs2)cc1 | 0 | 0 | 56 | 0 | - | 0 | 77 | 0 | 55
COc1cc(CNC(C)c2ccccc2)cc(Cl)c1OCC(=O)Nc1ccccc1 (stereo unspecified) | 0 | 0 | 53 | 0 | 0 | 0 | 0 | - | -
Cc1ccc(N2CCN(S(=O)(=O)c3cccs3)CC2C)cc1 (stereo unspecified) | 0 | 0 | 56 | 0 | - | 0 | 57 | 57 | 0
Cc1ccc(/C=C(\C#N)c2nc3ccccc3[nH]2)s1 | 0 | 0 | 51 | 0 | 0 | 0 | 63 | 0 | 0
C[C@H]1CCCCO[C@H](CN(C)S(=O)(=O)c2cn(C)cn2)[C@@H](C)CN([C@@H](C)CO)C(=O)c2cc(NS(=O)(=O)c3ccccc3)ccc2O1 | - | 0 | - | - | - | - | - | - | -

Screening data (PubChem)
